What all share (test): DAPPL (digital affinity profiling via proximity ligation, sequencing); 10 mM Tris-HCl pH 7.5, 50 mM NaCl, 1 mM DTT, 4% glycerol, room temperature, 30 min; GST-TFs on glutathione beads, 16-mer random dsDNA library, 0.1% formaldehyde crosslink after washing; high values mean tight binding
The target of experiment [1] is T1, FLI1 (Homo sapiens, UniProt Q01543 1-452).
T1 sequence: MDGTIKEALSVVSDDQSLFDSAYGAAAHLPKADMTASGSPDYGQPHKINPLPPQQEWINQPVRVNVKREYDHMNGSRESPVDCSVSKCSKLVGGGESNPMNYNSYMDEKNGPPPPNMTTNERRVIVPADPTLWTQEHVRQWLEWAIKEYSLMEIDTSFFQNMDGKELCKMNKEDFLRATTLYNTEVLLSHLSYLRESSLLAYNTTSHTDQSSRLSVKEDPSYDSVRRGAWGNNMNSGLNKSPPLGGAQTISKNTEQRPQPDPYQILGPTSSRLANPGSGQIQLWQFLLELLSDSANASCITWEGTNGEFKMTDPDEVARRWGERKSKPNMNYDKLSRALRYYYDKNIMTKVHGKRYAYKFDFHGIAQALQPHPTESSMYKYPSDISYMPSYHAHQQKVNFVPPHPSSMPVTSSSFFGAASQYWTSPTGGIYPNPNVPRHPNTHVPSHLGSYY
As to conditions: protein: recombinant; tags: N-terminal GST; dsDNA, one strand shown. The method, boiled down: (§1)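 Binding signal is each hexamer's read frequency for a factor divided by its frequency in the tag-only sample. The factors were GST-fused human transcription factors from yeast, captured on glutathione beads, DNA-barcoded and pooled with that sample. Pools were incubated with 200 nmole of a random double-stranded 16-mer DNA library in Tris/NaCl/DTT/glycerol buffer at room temperature for 30 min, then washed, crosslinked with 0.1% formaldehyde, proximity-ligated with BsaI/T4 ligase (1 h, 37 °C), PCR-amplified and sequenced on an Illumina NextSeq500.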

For experiment [2], the target named is T2, ELK1 (Homo sapiens, UniProt P19419 1-428).
T2 sequence: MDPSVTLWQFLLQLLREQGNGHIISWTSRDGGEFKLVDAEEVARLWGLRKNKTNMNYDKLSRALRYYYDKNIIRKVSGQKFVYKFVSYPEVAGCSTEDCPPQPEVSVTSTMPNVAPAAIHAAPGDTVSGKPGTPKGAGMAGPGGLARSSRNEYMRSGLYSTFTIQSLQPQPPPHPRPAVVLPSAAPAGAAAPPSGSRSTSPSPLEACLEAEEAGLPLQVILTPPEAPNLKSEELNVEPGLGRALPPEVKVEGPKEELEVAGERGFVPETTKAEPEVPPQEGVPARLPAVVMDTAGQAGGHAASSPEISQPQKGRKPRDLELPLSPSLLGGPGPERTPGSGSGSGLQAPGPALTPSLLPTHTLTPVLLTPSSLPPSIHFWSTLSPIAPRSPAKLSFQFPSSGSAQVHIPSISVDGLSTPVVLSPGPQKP
As to conditions: protein: recombinant; tags: N-terminal GST; dsDNA, one strand shown. The method, boiled down: as §1

Experiment [3] concerns the target T3, GABPA (Homo sapiens, UniProt Q06546 1-454).
T3 sequence: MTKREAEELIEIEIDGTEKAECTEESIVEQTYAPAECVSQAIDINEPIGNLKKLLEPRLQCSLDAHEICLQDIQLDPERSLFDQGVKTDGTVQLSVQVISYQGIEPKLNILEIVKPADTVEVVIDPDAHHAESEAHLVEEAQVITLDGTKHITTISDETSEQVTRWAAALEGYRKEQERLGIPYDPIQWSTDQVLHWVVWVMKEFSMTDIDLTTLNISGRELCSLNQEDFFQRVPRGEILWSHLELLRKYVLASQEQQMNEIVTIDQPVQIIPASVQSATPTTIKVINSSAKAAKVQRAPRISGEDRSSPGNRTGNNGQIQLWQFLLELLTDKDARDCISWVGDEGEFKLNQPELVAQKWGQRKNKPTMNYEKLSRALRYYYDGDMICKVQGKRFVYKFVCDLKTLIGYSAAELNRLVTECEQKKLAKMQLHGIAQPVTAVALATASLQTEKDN
The note with it: protein: recombinant; tags: N-terminal GST; dsDNA, one strand shown. The method, boiled down: as §1

Experiment [4] deals with T4, ERG (Homo sapiens, UniProt P11308 1-479).
T4 sequence: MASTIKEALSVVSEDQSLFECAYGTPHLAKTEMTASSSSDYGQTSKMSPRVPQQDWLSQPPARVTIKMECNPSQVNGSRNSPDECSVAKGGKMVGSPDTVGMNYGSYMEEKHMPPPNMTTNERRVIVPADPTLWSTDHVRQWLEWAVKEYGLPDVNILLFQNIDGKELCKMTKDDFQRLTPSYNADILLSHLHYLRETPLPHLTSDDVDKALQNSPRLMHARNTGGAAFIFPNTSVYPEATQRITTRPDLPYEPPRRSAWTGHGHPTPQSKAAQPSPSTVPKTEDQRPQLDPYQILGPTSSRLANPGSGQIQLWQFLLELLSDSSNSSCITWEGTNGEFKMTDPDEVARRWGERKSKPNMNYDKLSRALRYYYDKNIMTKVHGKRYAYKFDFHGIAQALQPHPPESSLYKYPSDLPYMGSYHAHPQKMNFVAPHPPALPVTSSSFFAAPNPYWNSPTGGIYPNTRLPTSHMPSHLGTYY
As to conditions: protein: recombinant; tags: N-terminal GST; dsDNA, one strand shown. The method, boiled down:
as §1

In experiment [5] the target is ELF1 (Homo sapiens, UniProt P32519 1-619). As to conditions: protein: recombinant; tags: N-terminal GST; dsDNA, one strand shown. The method, boiled down:
as §1

Experiment [6] addresses T5, EHF (Homo sapiens, UniProt Q9NZC4 1-300).
T5 sequence: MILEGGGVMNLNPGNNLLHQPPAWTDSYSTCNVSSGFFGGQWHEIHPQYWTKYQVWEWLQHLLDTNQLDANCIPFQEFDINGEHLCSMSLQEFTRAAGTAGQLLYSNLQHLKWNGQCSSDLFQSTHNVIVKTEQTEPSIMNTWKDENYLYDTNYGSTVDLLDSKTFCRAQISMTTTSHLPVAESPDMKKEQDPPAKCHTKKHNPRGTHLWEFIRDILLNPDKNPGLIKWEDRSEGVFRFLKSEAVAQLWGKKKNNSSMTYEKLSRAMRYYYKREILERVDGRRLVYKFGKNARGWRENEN
As to conditions: protein: recombinant; tags: N-terminal GST; dsDNA, one strand shown. The method, boiled down: as §1

The target of experiment [7] is SPI1 (Homo sapiens, UniProt P17947 1-270). The note with it: protein: recombinant; tags: N-terminal GST; dsDNA, one strand shown. The essentials: as §1
The target of experiment [8] is SPIB (Homo sapiens, UniProt Q01892 1-262). The note with it: protein: recombinant; tags: N-terminal GST; dsDNA, one strand shown. The essentials:
as §1

Experiment [9] has as its target T6, ELK3 (Homo sapiens, UniProt P41970 1-407).
T6 sequence: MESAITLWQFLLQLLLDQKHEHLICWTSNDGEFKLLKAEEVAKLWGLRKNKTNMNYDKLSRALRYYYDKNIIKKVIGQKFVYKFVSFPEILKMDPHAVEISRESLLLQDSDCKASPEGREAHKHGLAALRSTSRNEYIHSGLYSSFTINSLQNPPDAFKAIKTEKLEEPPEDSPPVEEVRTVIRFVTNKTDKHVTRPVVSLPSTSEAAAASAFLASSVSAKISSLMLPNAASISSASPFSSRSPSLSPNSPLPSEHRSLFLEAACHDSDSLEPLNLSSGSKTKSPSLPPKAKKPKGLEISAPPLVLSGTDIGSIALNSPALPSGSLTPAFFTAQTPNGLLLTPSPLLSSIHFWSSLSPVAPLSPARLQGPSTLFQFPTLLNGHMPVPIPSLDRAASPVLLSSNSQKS
As to conditions: protein: recombinant; tags: N-terminal GST; dsDNA, one strand shown. The method, boiled down:
as §1

Experiment [10] has as its target T7, FEV (Homo sapiens, UniProt Q99581 1-238).
T7 sequence: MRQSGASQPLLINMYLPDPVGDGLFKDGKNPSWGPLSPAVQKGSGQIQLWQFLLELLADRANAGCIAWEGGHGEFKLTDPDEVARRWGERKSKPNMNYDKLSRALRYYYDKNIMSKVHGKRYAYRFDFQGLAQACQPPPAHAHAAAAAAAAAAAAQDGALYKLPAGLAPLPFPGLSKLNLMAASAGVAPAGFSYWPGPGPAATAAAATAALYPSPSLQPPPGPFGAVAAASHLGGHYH
As to conditions: protein: recombinant; tags: N-terminal GST; dsDNA, one strand shown. The method, boiled down: as §1

Experiment [11] deals with ETV5 (Homo sapiens, UniProt P41161 1-510). As to conditions: protein: recombinant; tags: N-terminal GST; dsDNA, one strand shown. The method, boiled down:
as §1

Experiment [12] concerns the target HSF1 (Homo sapiens, UniProt Q00613 1-529). As to conditions: protein: recombinant; tags: N-terminal GST; chain copies: 3; dsDNA, one strand shown. The method, boiled down: as §1
The target in experiment [13] is T8, SPIC (Homo sapiens, UniProt Q8N5J4 1-248).
T8 sequence: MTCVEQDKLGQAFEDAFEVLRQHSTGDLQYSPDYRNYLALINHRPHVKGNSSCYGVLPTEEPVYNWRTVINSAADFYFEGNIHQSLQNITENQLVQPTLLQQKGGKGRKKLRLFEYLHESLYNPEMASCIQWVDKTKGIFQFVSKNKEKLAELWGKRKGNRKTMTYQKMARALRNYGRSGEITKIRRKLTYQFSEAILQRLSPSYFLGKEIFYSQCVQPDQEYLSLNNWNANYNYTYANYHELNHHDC
The note with it: protein: recombinant; tags: N-terminal GST; dsDNA, one strand shown. The method, boiled down:
as §1

For experiment [14], the target named is ELF4 (Homo sapiens, UniProt Q99607 1-663). The note with it: protein: recombinant; tags: N-terminal GST; dsDNA, one strand shown. The method, boiled down: as §1
Experiment [15] deals with T9, ELK4 (Homo sapiens, UniProt P28324-2 1-405).
T9 sequence: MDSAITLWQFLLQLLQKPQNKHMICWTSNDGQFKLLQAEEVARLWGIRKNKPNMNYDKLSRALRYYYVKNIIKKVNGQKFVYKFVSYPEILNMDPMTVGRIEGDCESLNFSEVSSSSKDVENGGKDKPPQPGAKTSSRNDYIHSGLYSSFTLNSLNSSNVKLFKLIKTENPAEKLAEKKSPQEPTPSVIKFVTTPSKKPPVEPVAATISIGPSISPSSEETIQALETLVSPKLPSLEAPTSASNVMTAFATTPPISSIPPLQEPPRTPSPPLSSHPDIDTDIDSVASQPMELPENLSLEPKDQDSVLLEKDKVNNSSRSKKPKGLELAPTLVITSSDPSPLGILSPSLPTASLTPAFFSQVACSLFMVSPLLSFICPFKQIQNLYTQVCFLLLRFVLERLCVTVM
As to conditions: protein: recombinant; tags: N-terminal GST; dsDNA, one strand shown. The essentials:
as §1

Experiment [16] has as its target T10, ETV2 (Homo sapiens, UniProt O00321 1-342).
T10 sequence: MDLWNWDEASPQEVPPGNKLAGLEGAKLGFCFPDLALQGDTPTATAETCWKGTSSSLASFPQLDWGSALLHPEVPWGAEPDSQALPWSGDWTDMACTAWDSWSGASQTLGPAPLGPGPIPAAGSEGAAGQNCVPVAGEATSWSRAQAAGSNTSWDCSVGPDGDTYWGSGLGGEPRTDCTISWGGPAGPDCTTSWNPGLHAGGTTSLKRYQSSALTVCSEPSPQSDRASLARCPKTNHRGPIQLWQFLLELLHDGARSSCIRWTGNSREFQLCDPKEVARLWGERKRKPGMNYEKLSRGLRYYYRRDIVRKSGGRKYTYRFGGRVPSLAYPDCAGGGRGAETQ
As to conditions: protein: recombinant; tags: N-terminal GST; dsDNA, one strand shown. The method, boiled down: as §1

In experiment [17] the target is T11, ELF3 (Homo sapiens, UniProt P78545 1-371).
T11 sequence: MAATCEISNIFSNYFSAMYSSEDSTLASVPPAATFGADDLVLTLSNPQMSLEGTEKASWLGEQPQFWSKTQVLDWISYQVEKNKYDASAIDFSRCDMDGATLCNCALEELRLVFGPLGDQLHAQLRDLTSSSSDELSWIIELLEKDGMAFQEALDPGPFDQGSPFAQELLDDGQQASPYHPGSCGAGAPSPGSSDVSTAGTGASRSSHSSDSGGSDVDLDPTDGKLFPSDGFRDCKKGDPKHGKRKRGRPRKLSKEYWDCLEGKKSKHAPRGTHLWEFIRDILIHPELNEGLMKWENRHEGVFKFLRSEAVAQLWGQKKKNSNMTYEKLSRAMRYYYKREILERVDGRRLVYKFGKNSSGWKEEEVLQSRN
The note with it: protein: recombinant; tags: N-terminal GST; dsDNA, one strand shown. The method, boiled down:
as §1

Experiment [18] concerns the target CRX (Homo sapiens, UniProt O43186 1-299). The note with it: protein: recombinant; tags: N-terminal GST; dsDNA, one strand shown. The essentials:
as §1

Experiment [19] has as its target ETV1 (Homo sapiens, UniProt P50549 1-477). The note with it: protein: recombinant; tags: N-terminal GST; dsDNA, one strand shown. The essentials:
as §1

Results on one sequence are retold here after article PMC7862700, “An all-to-all approach to the identification of sequence-specific readers for epigenetic DNA modifications on cytosine”.

Sequence of ELF1 (P32519 whole entry): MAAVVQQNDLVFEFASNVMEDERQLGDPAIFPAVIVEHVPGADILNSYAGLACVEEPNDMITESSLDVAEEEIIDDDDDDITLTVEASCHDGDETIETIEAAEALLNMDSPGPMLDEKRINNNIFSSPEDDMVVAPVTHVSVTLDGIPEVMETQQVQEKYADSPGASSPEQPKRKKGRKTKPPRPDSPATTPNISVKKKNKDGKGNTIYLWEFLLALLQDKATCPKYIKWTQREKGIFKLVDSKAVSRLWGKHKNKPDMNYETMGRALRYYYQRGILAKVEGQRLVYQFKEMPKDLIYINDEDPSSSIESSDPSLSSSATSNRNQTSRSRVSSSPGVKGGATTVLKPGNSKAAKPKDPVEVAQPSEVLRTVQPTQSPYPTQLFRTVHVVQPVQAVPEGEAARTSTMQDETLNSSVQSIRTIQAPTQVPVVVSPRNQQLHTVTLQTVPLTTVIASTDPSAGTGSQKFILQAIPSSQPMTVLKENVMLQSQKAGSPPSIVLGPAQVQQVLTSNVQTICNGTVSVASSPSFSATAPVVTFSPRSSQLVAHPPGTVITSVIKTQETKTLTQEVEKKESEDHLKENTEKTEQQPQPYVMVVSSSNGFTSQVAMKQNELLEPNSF
Sequence of ETV5 (P41161 whole entry): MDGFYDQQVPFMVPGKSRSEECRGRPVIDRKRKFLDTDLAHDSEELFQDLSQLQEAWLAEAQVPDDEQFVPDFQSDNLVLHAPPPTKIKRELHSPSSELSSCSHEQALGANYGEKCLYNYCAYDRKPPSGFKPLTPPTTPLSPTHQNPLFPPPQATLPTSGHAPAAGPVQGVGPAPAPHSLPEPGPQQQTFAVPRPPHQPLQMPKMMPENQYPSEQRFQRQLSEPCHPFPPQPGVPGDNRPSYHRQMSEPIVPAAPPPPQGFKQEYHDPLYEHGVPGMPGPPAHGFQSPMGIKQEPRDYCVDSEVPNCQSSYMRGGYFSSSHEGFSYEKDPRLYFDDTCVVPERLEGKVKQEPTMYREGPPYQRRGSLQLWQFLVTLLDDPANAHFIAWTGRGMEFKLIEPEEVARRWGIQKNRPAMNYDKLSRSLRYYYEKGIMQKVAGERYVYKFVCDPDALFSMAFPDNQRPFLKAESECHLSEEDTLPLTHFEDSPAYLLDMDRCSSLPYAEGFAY
Sequence of CRX (O43186 whole entry): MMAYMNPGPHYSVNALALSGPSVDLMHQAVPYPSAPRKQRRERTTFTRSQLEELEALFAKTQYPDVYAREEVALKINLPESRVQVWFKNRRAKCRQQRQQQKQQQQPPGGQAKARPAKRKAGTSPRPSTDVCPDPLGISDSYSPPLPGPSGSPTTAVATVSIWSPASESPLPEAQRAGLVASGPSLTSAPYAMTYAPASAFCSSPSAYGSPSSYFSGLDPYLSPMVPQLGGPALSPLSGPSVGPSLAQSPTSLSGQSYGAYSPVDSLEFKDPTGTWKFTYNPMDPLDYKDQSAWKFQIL
Sequence of SPIB (Q01892 whole entry): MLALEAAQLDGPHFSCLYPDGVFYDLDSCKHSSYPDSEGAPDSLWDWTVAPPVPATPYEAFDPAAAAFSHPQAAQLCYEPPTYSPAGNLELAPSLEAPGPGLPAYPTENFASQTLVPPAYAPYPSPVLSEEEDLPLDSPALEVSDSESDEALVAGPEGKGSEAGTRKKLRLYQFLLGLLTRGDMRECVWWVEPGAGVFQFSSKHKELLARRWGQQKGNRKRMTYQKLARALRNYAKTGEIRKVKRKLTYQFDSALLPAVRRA
Sequence of ELF4 (Q99607 whole entry): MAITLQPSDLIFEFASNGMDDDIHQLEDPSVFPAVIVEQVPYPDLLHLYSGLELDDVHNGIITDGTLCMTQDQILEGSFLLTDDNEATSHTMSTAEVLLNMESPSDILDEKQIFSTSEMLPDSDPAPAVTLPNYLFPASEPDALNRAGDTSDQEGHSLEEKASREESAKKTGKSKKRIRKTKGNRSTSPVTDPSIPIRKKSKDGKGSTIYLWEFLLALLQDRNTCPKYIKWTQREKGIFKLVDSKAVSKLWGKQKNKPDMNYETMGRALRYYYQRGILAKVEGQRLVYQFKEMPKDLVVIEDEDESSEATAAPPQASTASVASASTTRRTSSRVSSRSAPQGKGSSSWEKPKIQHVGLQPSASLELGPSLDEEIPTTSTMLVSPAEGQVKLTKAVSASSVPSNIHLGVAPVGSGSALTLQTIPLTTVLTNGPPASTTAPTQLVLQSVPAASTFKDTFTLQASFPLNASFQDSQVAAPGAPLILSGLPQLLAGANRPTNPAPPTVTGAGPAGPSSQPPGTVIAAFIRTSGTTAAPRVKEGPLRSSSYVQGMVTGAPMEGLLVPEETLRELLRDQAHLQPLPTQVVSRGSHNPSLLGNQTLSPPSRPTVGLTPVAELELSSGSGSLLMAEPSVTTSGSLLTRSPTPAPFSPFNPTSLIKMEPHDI
Sequence of ETV1 (P50549 whole entry): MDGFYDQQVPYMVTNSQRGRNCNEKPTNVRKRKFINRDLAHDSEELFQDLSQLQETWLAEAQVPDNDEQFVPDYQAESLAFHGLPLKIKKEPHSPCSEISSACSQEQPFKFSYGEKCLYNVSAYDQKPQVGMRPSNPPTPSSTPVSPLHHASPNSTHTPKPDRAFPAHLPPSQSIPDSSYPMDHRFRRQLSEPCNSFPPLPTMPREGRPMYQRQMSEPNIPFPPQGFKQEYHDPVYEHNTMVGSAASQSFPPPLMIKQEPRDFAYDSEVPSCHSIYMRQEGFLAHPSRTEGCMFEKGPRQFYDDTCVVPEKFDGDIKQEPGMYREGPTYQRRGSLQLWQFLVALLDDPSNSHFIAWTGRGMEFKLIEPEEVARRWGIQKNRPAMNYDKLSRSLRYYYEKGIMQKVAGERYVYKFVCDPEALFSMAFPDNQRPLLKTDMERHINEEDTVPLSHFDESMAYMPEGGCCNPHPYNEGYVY
Sequence of HSF1 (Q00613 whole entry): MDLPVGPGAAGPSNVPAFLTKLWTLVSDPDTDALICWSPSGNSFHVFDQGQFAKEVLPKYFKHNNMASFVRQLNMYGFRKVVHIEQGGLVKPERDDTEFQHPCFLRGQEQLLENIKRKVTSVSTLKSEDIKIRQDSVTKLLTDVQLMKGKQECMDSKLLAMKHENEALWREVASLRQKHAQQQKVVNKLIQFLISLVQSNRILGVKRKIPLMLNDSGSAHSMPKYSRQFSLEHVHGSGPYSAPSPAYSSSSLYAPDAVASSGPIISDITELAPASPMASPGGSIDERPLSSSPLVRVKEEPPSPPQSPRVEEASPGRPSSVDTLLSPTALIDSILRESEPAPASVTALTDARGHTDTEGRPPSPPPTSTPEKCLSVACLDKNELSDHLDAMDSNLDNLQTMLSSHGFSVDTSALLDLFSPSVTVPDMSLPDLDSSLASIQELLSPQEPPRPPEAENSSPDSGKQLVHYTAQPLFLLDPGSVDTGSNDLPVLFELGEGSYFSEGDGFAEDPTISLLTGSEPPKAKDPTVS

Regarding TTCACC, the binding signal was 1.35 fold enrichment (6-mer frequency, TF over GST control) in experiment [1]; 1.39 fold enrichment (6-mer frequency, TF over GST control) in experiment [2]; 1.34 fold enrichment (6-mer frequency, TF over GST control) in [3]; 1.38 fold enrichment (6-mer frequency, TF over GST control) in experiment [4]; 1.39 fold enrichment (6-mer frequency, TF over GST control) in experiment [5]; 1.19 fold enrichment (6-mer frequency, TF over GST control) in experiment [6]. For the same sequence, the binding signal in experiment [7] is 1.4 fold enrichment (6-mer frequency, TF over GST control); in experiment [8], 1.28 fold enrichment (6-mer frequency, TF over GST control); in experiment [9], 1.32 fold enrichment (6-mer frequency, TF over GST control); in experiment [10], 1.39 fold enrichment (6-mer frequency, TF over GST control); in [11], 1.33 fold enrichment (6-mer frequency, TF over GST control); in experiment [12], 1.14 fold enrichment (6-mer frequency, TF over GST control). Moreover, the binding signal is 1.34 fold enrichment (6-mer frequency, TF over GST control) in experiment [13]; 1.44 fold enrichment (6-mer frequency, TF over GST control) in experiment [14]; 1.36 fold enrichment (6-mer frequency, TF over GST control) in experiment [15]; 1.36 fold enrichment (6-mer frequency, TF over GST control) in [16]; 1.57 fold enrichment (6-mer frequency, TF over GST control) in experiment [17]; 1.17 fold enrichment (6-mer frequency, TF over GST control) in experiment [18]. Further, the binding signal in [19] is 1.4 fold enrichment (6-mer frequency, TF over GST control).
